{"source": "PubChem BioAssay AID488969", "about": "(Vanderbilt High Throughput Screening Facility, 2010)", "note": "Whole data set: some 110,000 compounds, median “z-score” near -0.1, cut for the highest 2% near 2. The full list was thinned out, with the highest values kept by preference. Calls of active or inactive are those of the source.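 The calls were made as follows: active = z-score in the third read window above 3 or below -3; inactive = the rest.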", "data": [{"biological_target": "Metabotropic glutamate receptor 8 (Rattus norvegicus) (UniProt P70579)", "sequence (P70579 whole entry, looked up)": "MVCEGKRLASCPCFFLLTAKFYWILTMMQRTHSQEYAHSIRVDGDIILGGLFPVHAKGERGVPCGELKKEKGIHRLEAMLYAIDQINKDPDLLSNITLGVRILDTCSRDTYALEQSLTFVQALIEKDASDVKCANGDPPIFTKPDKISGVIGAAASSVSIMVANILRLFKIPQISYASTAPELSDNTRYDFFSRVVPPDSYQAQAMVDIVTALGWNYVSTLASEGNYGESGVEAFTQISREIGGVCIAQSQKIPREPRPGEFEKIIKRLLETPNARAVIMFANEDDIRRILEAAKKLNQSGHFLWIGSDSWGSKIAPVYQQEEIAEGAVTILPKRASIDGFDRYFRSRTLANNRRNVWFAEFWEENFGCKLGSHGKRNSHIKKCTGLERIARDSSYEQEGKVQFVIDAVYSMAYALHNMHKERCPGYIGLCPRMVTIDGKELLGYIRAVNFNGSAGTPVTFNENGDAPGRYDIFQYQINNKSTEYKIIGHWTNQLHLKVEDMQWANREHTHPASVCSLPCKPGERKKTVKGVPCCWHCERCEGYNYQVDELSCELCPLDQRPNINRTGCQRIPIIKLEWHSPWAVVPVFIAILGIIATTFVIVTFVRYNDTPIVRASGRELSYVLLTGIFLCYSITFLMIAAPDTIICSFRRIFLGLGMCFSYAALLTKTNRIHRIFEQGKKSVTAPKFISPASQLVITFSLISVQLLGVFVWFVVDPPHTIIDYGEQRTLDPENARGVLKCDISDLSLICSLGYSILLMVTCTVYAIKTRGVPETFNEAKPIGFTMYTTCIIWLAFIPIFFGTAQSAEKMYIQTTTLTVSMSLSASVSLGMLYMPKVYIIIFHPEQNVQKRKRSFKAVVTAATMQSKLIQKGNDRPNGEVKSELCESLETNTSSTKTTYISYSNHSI", "assay": "rat mGluR8 modulators via GIRK flux, primary screen, cell-based, thallium flux, HTS (AID 488969)", "conditions": "HEK293 rat mGluR8, GIRK (G protein-gated inwardly rectifying potassium channel) thallium flux, FluoZin2; at 10 µM; stronger effect = higher value; submaximal glutamate (EC20) added with thallium", "values": [{"smiles": "CCN1CCN(C(=O)Nc2cccc3ccccc23)CC1", "z-score": -0.222}, {"smiles": "CCOC(=O)c1ccc(NC(=S)NC2CCCC2)cc1", "z-score": 2.61}, {"smiles": "CCOC(=O)Cn1c(=N)n(Cc2ccccc2F)c2ccccc21", "z-score": "3.72 (active)"}, {"smiles": "CC(Sc1ncnc2ccccc12)C(=O)Nc1ccc2c(c1)OCCO2", "note": "(stereo not given)", "z-score": -0.25}, {"smiles": "COC(=O)c1cccc(NC(=O)CSc2nnc(COc3ccccc3)n2C)c1", "z-score": -0.736}, {"smiles": "Cc1cccc(NC(=S)NNC(=O)c2ccc(Br)o2)c1", "z-score": 1.14}, {"smiles": "Fc1ccccc1NC(=S)N/N=C/c1ccccc1Br", "z-score": "13.4 (active)"}, {"smiles": "CCCOc1ccc(N2C(=O)CC(N3CCN(c4nc5ccccc5s4)CC3)C2=O)cc1", "note": "(stereo not given)", "z-score": 0.835}, {"smiles": "CCOC(=O)CCCCC(=O)c1[nH]c(=O)[nH]c1CSCCO", "z-score": 0.565}, {"smiles": "O=C(O)CCCCCN1C(=O)/C(=C/c2ccncc2)SC1=S", "z-score": -0.0629}, {"smiles": "COC(=O)c1ccc(N2CCN(S(=O)(=O)c3ccccc3)CC2)c([N+](=O)[O-])c1", "z-score": -0.111}, {"smiles": "O=[N+]([O-])c1ccc(/C=N/NC(=S)Nc2ccccc2)o1", "z-score": 2.92}, {"smiles": "O=c1c2ccc(Cl)cc2[nH]c(=S)n1CCC1=CCCCC1", "z-score": "5.05 (active)"}, {"smiles": "CCCCC1S/C(=N/N=C/c2ccc(OC)cc2)N(Cc2ccc(OC)cc2)C1=O", "note": "(stereo not given)", "z-score": -0.524}, {"smiles": "COc1ccc(CCNC(=O)c2nonc2N)cc1", "z-score": -0.242}, {"smiles": "Cc1cccc(N=C2NC(=O)/C(=C\\c3cccs3)S2)c1", "z-score": 0.692}, {"smiles": "O=C(c1cccc(Br)c1)c1cn(-c2ccccc2)nc1C(=O)c1ccccc1", "z-score": -0.106}, {"smiles": "CC1=CC(C)(C)n2c(O)c(N=NC(N)=S)c3c(C)ccc1c32", "z-score": 1.1}, {"smiles": "COc1ccccc1NC(=O)COC(=O)c1ccc2c(c1)nc(C)n2-c1ccccc1", "z-score": -0.283}, {"smiles": "S=c1[nH]nc(-c2ccc3ccccc3n2)n1-c1ccccc1", "z-score": 0.119}, {"smiles": "Cn1c(N2CCCC2)nc2c1c(=O)n(Cc1ccc(Cl)cc1)c(=O)n2C", "z-score": "3.05 (active)"}, {"smiles": "O=C(Nc1ccc2nc3ccccc3nc2c1)c1ccccc1", "z-score": -0.114}, {"smiles": "Cc1ccc(S(=O)(=O)c2c(C)cc(C)nc2Cl)c(C)c1", "z-score": "4.41 (active)"}, {"smiles": "C=CCNC(=O)C1CC(=O)N(c2ccc(OCC(=O)Nc3ccc(OC)cc3)cc2)C1", "note": "(stereo not given)", "z-score": -0.466}, {"smiles": "CCC(=O)Nc1c(C(=O)N2CCCCCC2)cnn1-c1ccc(C)c(C)c1", "z-score": 2.47}, {"smiles": "CC1CCc2nn(CC(=O)N3CCN(C(=O)c4ccco4)CC3)cc2C1", "note": "(stereo not given)", "z-score": "3.92 (active)"}, {"smiles": "CC12CC(c3ccccc3O1)N(C(=O)c1ccco1)C(=S)N2c1ccc(F)cc1", "note": "(stereo not given)", "z-score": -0.812}, {"smiles": "Cn1c(SCC(=O)NCc2ccco2)nc2ccccc2c1=O", "z-score": -0.354}, {"smiles": "Cc1cccc(C(=O)NC(=S)Nc2ccc(S(=O)(=O)N(C)c3ccccc3)cc2)c1", "z-score": 1.39}, {"smiles": "O=C1CCC(/C=C/c2ccccc2)=NN1Cc1ccc(Cl)c(Cl)c1", "z-score": "13.4 (active)"}, {"smiles": "Cc1[nH]n(-c2ccccc2)c(=O)c1C=Nc1cnc2ccccc2c1", "z-score": 0.416}, {"smiles": "Cc1nn(Cc2ccc(Cl)cc2)c(C)c1NC(=O)C1CC=CCC1C(=O)O", "note": "(stereo not given)", "z-score": -0.0201}, {"smiles": "O=C(N/N=C/c1ccco1)c1ccncc1", "z-score": 0.0764}, {"smiles": "CCOc1ccc2nc(NC(=O)CN3CCN(C)CC3)sc2c1", "z-score": 0.433}, {"smiles": "COc1ccc(/C=C/C(=O)Oc2ccc(/C=N\\NC(=O)c3ccc(F)cc3)cc2)cc1", "z-score": 0.18}, {"smiles": "CCOC(=O)N1CCN(C(=O)c2nc3ccccc3s2)CC1", "z-score": 2.8}, {"smiles": "COc1ccc(N2CCN(C(=O)c3cccc(N4C(=O)C5CC=CC(C)C5C4=O)c3)CC2)cc1", "note": "(stereo not given)", "z-score": -0.43}, {"smiles": "CCN1CCN(Cc2cccc(Oc3ccc(Cl)cc3)c2)CC1", "z-score": 0.924}, {"smiles": "O=C(N/N=C/c1c[nH]c2ccccc12)c1cc(-c2cccc3ccccc23)n[nH]1", "z-score": -0.463}, {"smiles": "COC(=O)c1cccc(CSc2nnc(C)s2)c1", "z-score": -0.565}, {"smiles": "CCCCCn1cnc2sc(CC)cc2c1=O", "z-score": -0.4}, {"smiles": "CC(Oc1ccc(Cl)cc1Cl)C(=O)N/N=C1\\CCCc2ccccc21", "note": "(stereo not given)", "z-score": 0.0705}, {"smiles": "O=C(Cc1ccccc1F)Nc1ccc(Cl)nc1", "z-score": 0.217}, {"smiles": "CCC(C)(C)n1nnnc1C(C(C)C)N1CCSCC1", "note": "(stereo not given)", "z-score": 0.805}, {"smiles": "C=CCOC(=O)Nc1c(C(=O)OC)[nH]c2ccc(Cl)cc12", "z-score": -0.103}, {"smiles": "CCn1cc(CNC(=O)CCc2ccc(OC)cc2)cn1", "z-score": 0.0492}, {"smiles": "Cc1ccc(NC(=O)c2cc(S(=O)(=O)c3ccccc3)ccc2Cl)cc1", "z-score": -0.0678}, {"smiles": "Cc1nnc(SCC(=O)N2CC(=O)Nc3ccccc32)n1Cc1ccccc1", "z-score": -0.151}, {"smiles": "O=C1NCCCc2c1oc1ccc(O)cc21", "z-score": -0.602}, {"smiles": "COc1ccc(Nc2nc(N3CCCC3)nc(N3CCCC3)n2)c(OC)c1", "z-score": 0.55}, {"smiles": "O=C(O)c1cc(=O)c2cc(Cl)ccc2o1", "z-score": -0.147}, {"smiles": "Cc1cc(C(=O)OCC(=O)Nc2ccc(F)cc2)c(C)o1", "z-score": 2.45}, {"smiles": "O=C(NC(=S)N1CCN(c2c(Cl)cccc2[N+](=O)[O-])CC1)c1cccs1", "z-score": "-4.63 (active)"}, {"smiles": "O=C(CO/N=C/c1ccccc1O)N1CCc2ccccc21", "z-score": -0.0476}, {"smiles": "O=C(NO)c1ccc(OC(F)F)cc1", "z-score": 0.319}, {"smiles": "CC1(C)Cc2c(sc3c2c(=N)n(Cc2ccco2)c(=O)n3Cc2ccccc2)CO1", "z-score": -0.918}, {"smiles": "O=C(NC(=S)Nc1ccc(N2CCCCC2)cc1)c1ccco1", "z-score": -1.53}, {"smiles": "COc1ccc(OC)c(C2C3=C(CCCC3=O)NC3=C2C(=O)CCC3)c1", "z-score": -0.586}, {"smiles": "Cc1cccc(C(=O)NC(=S)NNC(=O)Cc2ccccc2)c1", "z-score": 1.8}, {"smiles": "CCOC(=O)c1c(-c2ccccc2)oc2ccc(O)c(CN3CCCC3)c12", "z-score": 1.41}, {"smiles": "COc1ccccc1NC(=S)NC(NC(=O)c1ccco1)C(Cl)(Cl)Cl", "note": "(stereo not given)", "z-score": -0.246}, {"smiles": "CC(C)(C)NC(=O)CN(C(=O)Cn1nnc(-c2ccc(Cl)cc2)n1)C1CCN(Cc2ccccc2)CC1", "z-score": -0.128}, {"smiles": "COc1ccc(NC(=O)C(=O)N/N=C/c2cc(C)n(-c3cccc(Cl)c3Cl)c2C)c(OC)c1", "z-score": -0.134}, {"smiles": "CC(C)(C)C1CCc2c(C(=O)N/N=C/c3cccs3)csc2C1", "note": "(stereo not given)", "z-score": "3.34 (active)"}, {"smiles": "S=C(NCC1CCCCC1)Nc1ccc(Oc2ccccc2)cc1", "z-score": 0.317}, {"smiles": "Cc1ccc(C(=O)NC(=S)NNS(=O)(=O)c2ccc(C)cc2)cc1", "z-score": 0.234}, {"smiles": "Cc1cc(N2CCCCC2)nc(NCc2ccccc2)n1", "z-score": 0.794}, {"smiles": "CN(C)CCC1Sc2ccccc2Oc2ccccc21", "note": "(stereo not given)", "z-score": 1.77}, {"smiles": "CC12CCC(C(=O)N(CSC(=S)N/N=C\\c3ccccc3O)C1=O)C2(C)C", "note": "(stereo not given)", "z-score": "5.76 (active)"}, {"smiles": "CN(C)/C=N/C(=S)Nc1ccc(Br)cc1F", "z-score": 1.46}, {"smiles": "CCn1c(SCc2ccc([N+](=O)[O-])cc2)nnc1C(C)NC(=O)c1ccc(C)cc1", "note": "(stereo not given)", "z-score": -0.256}, {"smiles": "S=c1[nH]nc(-c2ccc(Br)cc2)n1Cc1ccco1", "z-score": 2.41}, {"smiles": "O=C(O)/C(=C\\c1ccc(Br)cc1)c1ccc(S(=O)(=O)N2CCCCC2)s1", "z-score": -0.862}, {"smiles": "CCOC(=O)c1c(-c2ccc(Cl)cc2)c(C#N)c(=O)n(N)c1N", "z-score": -0.497}, {"smiles": "COCCCNC(=O)C(C#N)c1nc2ccccc2nc1N1CCCC1", "note": "(stereo not given)", "z-score": -0.459}, {"smiles": "COc1ccc(C2c3c(oc4ccccc4c3=O)C(=O)N2c2ccccn2)cc1", "note": "(stereo not given)", "z-score": -0.221}, {"smiles": "CCOC(=O)C1CCN(C(=O)CSc2nnc(-c3ccco3)n2-c2ccccc2)CC1", "z-score": -0.369}, {"smiles": "O=C1NC(=O)/C(=C\\c2ccc(Sc3ccc(Cl)cc3)o2)N1", "z-score": -0.263}, {"smiles": "CCC(=O)N1CCc2cc(S(=O)(=O)CCC(=O)NCCc3ccccc3)ccc21", "z-score": -0.24}, {"smiles": "CC(NC(=O)Cc1cccs1)C(c1cccs1)N1CCOCC1", "note": "(stereo not given)", "z-score": -0.108}, {"smiles": "Nc1nc2n(n1)C(c1cccs1)CC(c1ccc(F)cc1)N2", "note": "(stereo not given)", "z-score": "6.13 (active)"}, {"smiles": "CC(=C/C(=O)O)/C=C/c1ccc([N+](=O)[O-])cc1", "z-score": -0.0461}, {"smiles": "CN(C)CCNc1oc(COc2ccc(-c3ccccc3)cc2)nc1C#N", "z-score": 2.06}, {"smiles": "CCOC(=O)Cc1c(C)nc2cc(-c3ccc(C)cc3)[nH]n2c1=O", "z-score": 0.0804}, {"smiles": "CN(C)c1nc(N)nc(CSc2n[nH]c(-c3ccccc3)n2)n1", "z-score": -0.00289}, {"smiles": "Fc1cccc(/C=N/NC(=S)Nc2ccccc2Cl)c1", "z-score": "11.2 (active)"}, {"smiles": "Cc1ccc(NC(=O)Cn2nnc(-c3ccccc3NC(=O)c3cccs3)n2)cc1", "z-score": -0.57}, {"smiles": "Cc1ccccc1C(=O)NNC(=S)NC(=O)COc1ccccc1", "z-score": "4.25 (active)"}, {"smiles": "C=CCNc1nc(-c2ccccc2)c(C(=O)OCC)cc1C#N", "z-score": -0.303}, {"smiles": "Oc1c(Cl)cc(Cl)c2c1NCCC2", "z-score": "5.54 (active)"}, {"smiles": "Cc1cc(C)cc(OCC(=O)N2N=C(C(F)(F)F)CC2(O)C(C)(C)C)c1", "note": "(stereo not given)", "z-score": "4.9 (active)"}, {"smiles": "CCc1ccc(-c2nc(CN3CCC(C(=O)NCCc4ccc(OC)c(OC)c4)CC3)c(C)o2)cc1", "z-score": 0.471}, {"smiles": "FC(F)(F)COc1nc(OCC(F)(F)F)nc(N2CCN(c3ccccc3)CC2)n1", "z-score": -0.193}, {"smiles": "Cc1cc(Nc2ccccc2)n(C(=O)c2ccc(Cl)cc2)n1", "z-score": 0.82}, {"smiles": "COc1ccc(NC(=O)CN(c2ccc(C)cc2)S(=O)(=O)c2c(C)nn(C)c2C)cc1OC", "z-score": -0.248}, {"smiles": "CC(C)CNC(C(=O)Nc1ccc([N+](=O)[O-])cc1Br)c1ccccc1", "note": "(stereo not given)", "z-score": -0.337}, {"smiles": "COc1ccc(NC(=S)N2CCC(N(C)CCN3CCOCC3)CC2)cc1Cl", "z-score": -0.269}, {"smiles": "S=c1[nH]nc(-c2cccnc2)n1C1CCCCC1", "z-score": 0.738}, {"smiles": "CSc1ccc(/C=c2\\s/c(=C\\C(=O)C(C)(C)C)n(CC(=O)NCCC3=CCCCC3)c2=O)cc1", "z-score": -0.0802}, {"smiles": "CC(=O)N(/N=C1\\Sc2ccccc2C1=O)c1ccc(C)cc1C", "z-score": -0.638}, {"smiles": "O=C(Nc1cnc2ccccn2c1=O)c1ccc(F)cc1", "z-score": -0.0283}, {"smiles": "CN(C)C(CNS(=O)(=O)c1ccc(Cl)cc1)c1cccnc1", "note": "(stereo not given)", "z-score": -0.0299}, {"smiles": "c1ccc2sc(C3CCN(Cc4nnnn4Cc4ccc5c(c4)OCO5)CC3)nc2c1", "z-score": 0.227}, {"smiles": "CCSc1nnc(NC(=O)c2ccc3ccccc3n2)s1", "z-score": "11.8 (active)"}, {"smiles": "CC(=O)C(/C=N/c1cc(-c2ccc(C)cc2)nn1-c1ccccc1)=C(\\C)O", "z-score": -0.251}]}]}
